Here are results for eleven compounds from PubChem BioAssay (EPA / NIEHS).

Assay [1] in a line: ATG_NRF2_ARE_CIS: Attagene CIS-FACTORIAL HepG2 Assay for human Nuclear Factor Erythroid 2 Related Factor 2 (NFR2) response to Antioxidant Response Elements (ARE) (AID 2282992).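 For AC50: reporter mRNA level measured by RT-PCR and capillary electrophoresis fluorescence.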 Conditions: HepG2 Attagene ARE/NRF2 reporter, transcription factor activity; actives raise or lower the signal. The method, boiled down: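 Readout: reporter mRNA quantified by RT-PCR plus FAM-labelled primer extension, HpaI digestion and capillary electrophoresis, 24 h after dosing transfected HepG2 cells. Gain or loss of signal is fitted bidirectionally against DMSO baseline.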

The nature of assay [2]: ATG_Oct_MLP_CIS: Attagene CIS-FACTORIAL HepG2 Assay for human Octamer-Binding Transcription Factor (Oct) (AID 2282993). Conditions: HepG2 Attagene cis-factorial Oct reporter, mRNA; actives raise or lower the signal. The method, boiled down: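 HepG2 cells transiently transfected with cis-promoter-driven multiplexed reporter transcription units, dosed for 24 h. Reporter mRNA quantified by RT-PCR, fluorescent labelling, HpaI digestion and capillary electrophoresis; bidirectional fits versus DMSO baseline.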

The target of assay [3] is Cellular tumor antigen p53 (Homo sapiens) (UniProt P04637). Description: ATG_p53_CIS: Attagene CIS-FACTORIAL HepG2 Assay for human p53 Transcription Factor (AID 2282994). Conditions: HepG2 p53 cis-element reporter, Attagene mRNA; actives raise or lower the signal. In outline: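 Read-out: reporter mRNA by RT-PCR plus capillary electrophoresis with fluorescence detection. Human HepG2 liver cells carried transfected multi-reporter cis-element constructs, dosed 24 h. Gain or loss of signal fitted bidirectionally against DMSO control.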

Assay [4] is described as follows: BSK_3C_TissueFactor: BioMAP Diversity Plus: 3C Assay for Tissue Factor Biomarker Activity (AID 2282997). Conditions: BioMAP 3C HUVEC, tissue factor biomarker readout; actives raise or lower the signal. In outline: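 After a 24 h chemical exposure of primary human umbilical vein endothelial cells, Tissue Factor levels were quantified by ELISA.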
Assay [5] is described as follows: BSK_3C_uPAR: BioMAP Diversity Plus: 3C Assay for Urokinase-type plasminogen activator receptor (uPAR) Biomarker Activity (AID 2282998). Conditions: BioMAP 3C HUVEC, uPAR biomarker ELISA; actives raise or lower the signal. In outline: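 Human umbilical vein endothelial primary cells were exposed to test chemical for 24 h. Cell-surface uPAR was then quantified by ELISA, and responses were fitted bidirectionally against DMSO as negative control and baseline.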

Assay [6] in a line: BSK_3C_VCAM1: BioMAP Diversity Plus: 3C Assay for Vascular cell adhesion molecule 1 (VCAM1) Biomarker Activity (AID 2282999). Conditions: BioMAP 3C HUVEC, VCAM1 ELISA, cytokine-stimulated; actives raise or lower the signal. In outline: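 Activity fitted in both directions relative to DMSO, with ELISA measurement of the surface marker on primary HUVEC (3C) at 24 h post-treatment; parallel SRB staining (0.1% SRB, TCA-fixed, 560 nm) flagged overt cytotoxicity.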

The nature of assay [7]: BSK_4H_Eotaxin3: BioMAP Diversity Plus: 4H Assay for Eotaxin 3 Biomarker Activity (AID 2283000).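 For outcome: CCL26 protein level quantified by ELISA in parallel with SRB cytotoxicity check.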 Conditions: primary human endothelial cells (HUVEC); actives raise or lower the signal. The method, boiled down:
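Chemicals were added to human umbilical vein endothelium cultures, and Eotaxin-3 was quantified by ELISA at 24 h. Values were derived by bidirectional fitting with DMSO serving as negative control and activity baseline.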

Read-out in assay [8]: Intercellular Adhesion Molecule 1 (ICAM1), ICAM1 (gene 3383)
Description: BSK_3C_ICAM1: BioMAP Diversity Plus: 3C Assay for Intercellular Adhesion Molecule 1 (ICAM1) Biomarker Activity (AID 2283003). Conditions: primary human endothelial cells (HUVEC); actives raise or lower the signal. The method, boiled down: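 ELISA read-out of ICAM-1; HUVEC (primary human), 3C system, 24 h post-dosing; bidirectional fit vs DMSO baseline.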

The target of assay [9] is human Retinoic Acid Receptor beta (RARb), RARB (gene 5915) (UniProt P10826). Description: ATG_RARb_TRANS: Attagene TRANS-FACTORIAL HepG2 Assay for human Retinoic Acid Receptor beta (AID 2283004; active = hit-call score of the fitted dose curve at least 0.9, where 1 is the maximum). The method, boiled down: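 Transient transfection of HepG2 with multiple reporter units → chemical dosing, 24 h → total RNA isolation → RT with oligo(dT) → reporter-specific PCR, 6-FAM primer extension, HpaI digest → capillary electrophoresis. Positive direction vs DMSO control.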

Assay [10] deals with Retinoic acid receptor alpha (Homo sapiens) (UniProt P10276). Briefly: ATG_RARa_TRANS: Attagene TRANS-FACTORIAL HepG2 Assay for human Retinoic Acid Receptor alpha (RARa) (AID 2283005; active = hit-call score of the fitted dose curve at least 0.9, where 1 is the maximum). The method, boiled down:
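Reporter transcripts, measured by RT-PCR with fluorescent labeling and capillary electrophoresis after 24 h dosing, reflect activity of an exogenous human RARa–GAL4 fusion in transiently transfected HepG2. Fitted for increase relative to DMSO.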

For assay [11], the target named is Peroxisome proliferator-activated receptor gamma (Homo sapiens) (UniProt P37231). Briefly: ATG_PPARg_TRANS: Attagene TRANS-FACTORIAL HepG2 Assay for human Peroxisome Proliferator-activated Receptor-gamma (PPARg) (AID 2283007; active = hit-call score of the fitted dose curve at least 0.9, where 1 is the maximum). In outline: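 Human hepatoma HepG2, transient MRTU transfection, 24 h treatment. mRNA reporter signal by RT-PCR plus capillary electrophoresis, fluorescence detection; fitted for increase over DMSO negative control.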

The target in assay [12] is Nuclear receptor subfamily 1 group I member 2 (Homo sapiens) (UniProt O75469). Briefly: ATG_PXR_TRANS: Attagene TRANS-FACTORIAL HepG2 Assay for human Pregnane X Receptor (PXR) (AID 2283008; active = hit-call score of the fitted dose curve at least 0.9, where 1 is the maximum). The method, boiled down: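 Trans-factorial format: exogenous NR-Gal4 fusion activity, not endogenous factor, in transfected human HepG2 liver cells. After 24 h dosing, RNA isolated, reverse-transcribed, amplified and resolved by capillary electrophoresis; induction scored versus DMSO.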

For assay [13], the target named is human Retinoic Acid Receptor gamma (RARg), RARG (gene 5916) (UniProt P13631). Description: ATG_RARg_TRANS: Attagene TRANS-FACTORIAL HepG2 Assay for human Retinoic Acid Receptor gamma (RARg) (AID 2283009; active = hit-call score of the fitted dose curve at least 0.9, where 1 is the maximum). In outline: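 Readout: reporter transcript levels via RT-PCR, 6-FAM primer-extension labelling, HpaI digestion and capillary electrophoresis. Cells: HepG2 carrying transfected RARg-GAL4 chimera plus UAS reporter set. Dosing 24 h; DMSO negative control.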

Assay [14] concerns the target human RAR-related Orphan Receptor beta (RORb), RORB (gene 6096) (UniProt Q92753). Description: ATG_RORb_TRANS: Attagene TRANS-FACTORIAL HepG2 Assay for human RAR-related Orphan Receptor beta (RORb) (AID 2283010; active = hit-call score of the fitted dose curve at least 0.9, where 1 is the maximum). The method, boiled down: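 HepG2, transient MRTU transfection (GAL4-UAS reporters, exogenous NR-Gal4 chimeras); 24 h compound exposure; total RNA → RT-PCR → 6-FAM primer extension → HpaI digest → CE fluorescence. Positive direction vs DMSO baseline.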

Assay [15] can be described thus: BSK_3C_Proliferation: Cell Proliferation Assessment in the BioMAP Diversity Plus: 3C Assay (AID 2283006).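 For AC50: potency may reflect either rise or fall in cell number versus DMSO.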 Conditions: primary human endothelial cells (HUVEC). In outline: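 HUVEC, sub-confluent; 48 h chemical exposure; 10% TCA fix, 0.1% SRB stain, A560 total protein. Gain or loss of signal fitted both directions vs DMSO control.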
Assay [16] concerns the target Retinoic acid receptor RXR-alpha (Homo sapiens) (UniProt P19793). Briefly: ATG_RXRa_TRANS: Attagene TRANS-FACTORIAL HepG2 Assay for human Retinoid X Receptor alpha (RXRa) (AID 2283012; active = hit-call score of the fitted dose curve at least 0.9, where 1 is the maximum). In outline:
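Read-out: fluorescent reporter-transcript fragments quantified by capillary electrophoresis after RT-PCR. Transiently transfected HepG2 cells carrying GAL4-UAS reporters and NR-GAL4 chimeras were exposed to chemical for 24 h; activity scored as increase over DMSO.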

The target of assay [17] is human Peroxisome Proliferator-activated Receptor delta (PPARd), PPARD (gene 5467) (UniProt Q03181). Description: ATG_PPARd_TRANS: Attagene TRANS-FACTORIAL HepG2 Assay for human Peroxisome Proliferator-activated Receptor delta (PPARd) (AID 2283002; active = hit-call score of the fitted dose curve at least 0.9, where 1 is the maximum). The method, boiled down:
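Cell-based TRANS reporter: HepG2, transient MRTU transfection, 24 h exposure. Readout = reporter mRNA (RT-PCR/CE, 6-FAM). Gain-of-signal fit vs DMSO control.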

Assay [18] has as its target human RAR-related Orphan Receptor gamma (RORg), RORC (gene 6097) (UniProt P51449). Briefly: ATG_RORg_TRANS: Attagene TRANS-FACTORIAL HepG2 Assay for human RAR-related Orphan Receptor gamma (RORg) (AID 2283011; active = hit-call score of the fitted dose curve at least 0.9, where 1 is the maximum). The method, boiled down:
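First, HepG2 liver cells were transfected with GAL4-UAS-driven reporter constructs and the RORg-Gal4 fusion. Next, they were treated with chemical for 24 h. Finally, reporter mRNA was quantified by RT-PCR and capillary electrophoresis, with upward activity fitted against DMSO.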

Records with an inconclusive call do not appear. Active and inactive are the calls of the source. Rule for the calls, unless noted: active = hit-call score of the fitted dose curve at least 0.9, where 1 is the maximum; inactive = score below 0.9.

Chain of Retinoic acid receptor RXR-alpha (Homo sapiens) (P19793 whole entry, looked up, the tested form may be a part): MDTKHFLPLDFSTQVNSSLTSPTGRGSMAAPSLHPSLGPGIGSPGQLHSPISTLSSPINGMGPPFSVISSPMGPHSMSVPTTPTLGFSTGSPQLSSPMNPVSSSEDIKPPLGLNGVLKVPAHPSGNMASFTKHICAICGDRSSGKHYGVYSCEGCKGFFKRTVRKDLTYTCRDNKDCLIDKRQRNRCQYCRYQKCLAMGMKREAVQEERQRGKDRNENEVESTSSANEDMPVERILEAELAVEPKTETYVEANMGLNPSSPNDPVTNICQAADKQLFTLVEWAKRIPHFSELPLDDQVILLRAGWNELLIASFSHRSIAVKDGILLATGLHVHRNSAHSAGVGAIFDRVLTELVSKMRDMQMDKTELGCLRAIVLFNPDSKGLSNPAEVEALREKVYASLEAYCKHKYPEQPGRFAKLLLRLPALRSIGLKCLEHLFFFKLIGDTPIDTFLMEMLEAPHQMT
Chain of Nuclear receptor subfamily 1 group I member 2 (Homo sapiens) (O75469 whole entry, looked up, the tested form may be a part): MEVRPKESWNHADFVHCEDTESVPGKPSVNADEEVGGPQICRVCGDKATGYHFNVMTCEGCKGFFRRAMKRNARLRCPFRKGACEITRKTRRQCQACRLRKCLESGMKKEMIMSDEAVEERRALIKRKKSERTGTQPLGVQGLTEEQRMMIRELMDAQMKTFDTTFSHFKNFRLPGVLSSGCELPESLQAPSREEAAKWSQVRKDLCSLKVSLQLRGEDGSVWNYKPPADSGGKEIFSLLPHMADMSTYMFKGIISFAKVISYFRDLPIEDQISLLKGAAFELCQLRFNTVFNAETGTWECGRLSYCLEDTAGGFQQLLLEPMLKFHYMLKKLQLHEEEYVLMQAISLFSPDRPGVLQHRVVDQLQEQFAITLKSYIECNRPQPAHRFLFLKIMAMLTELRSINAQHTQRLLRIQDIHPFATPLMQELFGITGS
Chain of human Retinoic Acid Receptor gamma (RARg), RARG (gene 5916) (P13631 whole entry, looked up, the tested form may be a part): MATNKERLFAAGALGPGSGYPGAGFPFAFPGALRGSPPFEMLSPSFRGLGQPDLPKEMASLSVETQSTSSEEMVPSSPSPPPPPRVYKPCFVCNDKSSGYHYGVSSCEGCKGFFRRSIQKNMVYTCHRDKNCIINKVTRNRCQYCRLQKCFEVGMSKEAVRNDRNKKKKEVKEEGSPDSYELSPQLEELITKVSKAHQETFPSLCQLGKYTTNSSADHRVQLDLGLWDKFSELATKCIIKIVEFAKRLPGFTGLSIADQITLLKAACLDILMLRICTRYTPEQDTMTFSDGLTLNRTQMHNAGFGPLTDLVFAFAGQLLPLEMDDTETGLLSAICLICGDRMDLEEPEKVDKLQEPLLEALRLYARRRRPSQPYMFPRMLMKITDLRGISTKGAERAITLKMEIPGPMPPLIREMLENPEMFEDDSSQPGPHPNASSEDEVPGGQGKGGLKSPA
Chain of Peroxisome proliferator-activated receptor gamma (Homo sapiens) (P37231 whole entry, looked up): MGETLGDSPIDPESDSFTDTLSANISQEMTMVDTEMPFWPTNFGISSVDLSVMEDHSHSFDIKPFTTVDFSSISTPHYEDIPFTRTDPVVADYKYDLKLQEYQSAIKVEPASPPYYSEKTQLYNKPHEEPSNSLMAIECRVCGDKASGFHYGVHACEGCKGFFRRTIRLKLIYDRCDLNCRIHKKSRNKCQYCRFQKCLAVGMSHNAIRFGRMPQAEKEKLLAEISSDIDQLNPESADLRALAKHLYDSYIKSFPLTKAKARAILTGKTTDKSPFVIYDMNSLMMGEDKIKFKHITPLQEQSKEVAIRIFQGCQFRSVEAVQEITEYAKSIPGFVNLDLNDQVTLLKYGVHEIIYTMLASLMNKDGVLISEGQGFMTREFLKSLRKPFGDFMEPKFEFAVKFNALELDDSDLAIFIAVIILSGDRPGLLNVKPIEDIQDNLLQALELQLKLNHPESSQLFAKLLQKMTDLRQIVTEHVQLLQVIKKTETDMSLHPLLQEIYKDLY
Chain of human RAR-related Orphan Receptor beta (RORb), RORB (gene 6096) (Q92753 whole entry, looked up, the tested form may be a part): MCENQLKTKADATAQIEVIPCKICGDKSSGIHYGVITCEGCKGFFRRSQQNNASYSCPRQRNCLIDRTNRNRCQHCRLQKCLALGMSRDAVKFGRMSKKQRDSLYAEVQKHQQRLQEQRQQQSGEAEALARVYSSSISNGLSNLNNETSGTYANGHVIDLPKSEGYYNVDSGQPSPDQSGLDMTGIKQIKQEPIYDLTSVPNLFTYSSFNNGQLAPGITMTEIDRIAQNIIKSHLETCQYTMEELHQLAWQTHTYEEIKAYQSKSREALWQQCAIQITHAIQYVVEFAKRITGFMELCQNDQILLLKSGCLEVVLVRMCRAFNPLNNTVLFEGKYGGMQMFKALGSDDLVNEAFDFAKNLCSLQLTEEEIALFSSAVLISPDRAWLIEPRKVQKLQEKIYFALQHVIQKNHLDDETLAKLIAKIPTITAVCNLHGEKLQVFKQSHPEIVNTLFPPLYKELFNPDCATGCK
Chain of Cellular tumor antigen p53 (Homo sapiens) (P04637 whole entry, looked up): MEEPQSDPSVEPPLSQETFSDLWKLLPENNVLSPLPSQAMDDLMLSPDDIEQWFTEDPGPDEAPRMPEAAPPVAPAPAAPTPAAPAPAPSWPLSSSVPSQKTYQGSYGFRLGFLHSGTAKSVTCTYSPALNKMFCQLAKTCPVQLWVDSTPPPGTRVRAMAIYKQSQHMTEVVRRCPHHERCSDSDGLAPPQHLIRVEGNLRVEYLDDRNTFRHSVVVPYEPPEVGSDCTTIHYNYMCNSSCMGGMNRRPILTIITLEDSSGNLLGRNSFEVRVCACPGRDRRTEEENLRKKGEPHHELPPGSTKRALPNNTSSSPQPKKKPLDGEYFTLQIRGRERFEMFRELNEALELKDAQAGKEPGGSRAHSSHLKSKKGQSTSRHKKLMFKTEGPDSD
Chain of Retinoic acid receptor alpha (Homo sapiens) (P10276 whole entry, looked up, the tested form may be a part): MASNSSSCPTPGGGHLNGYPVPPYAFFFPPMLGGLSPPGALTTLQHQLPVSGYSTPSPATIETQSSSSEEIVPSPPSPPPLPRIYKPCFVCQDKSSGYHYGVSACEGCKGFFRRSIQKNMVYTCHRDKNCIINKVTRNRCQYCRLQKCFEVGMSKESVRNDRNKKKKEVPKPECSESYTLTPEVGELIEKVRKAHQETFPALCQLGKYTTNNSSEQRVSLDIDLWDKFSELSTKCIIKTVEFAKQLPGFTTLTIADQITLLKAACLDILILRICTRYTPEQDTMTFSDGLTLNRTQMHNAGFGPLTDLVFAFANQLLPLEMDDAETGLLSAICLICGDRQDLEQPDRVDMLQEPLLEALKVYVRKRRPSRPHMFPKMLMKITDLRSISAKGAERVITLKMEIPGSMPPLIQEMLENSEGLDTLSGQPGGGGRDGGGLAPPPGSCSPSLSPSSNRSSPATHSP
Chain of human Retinoic Acid Receptor beta (RARb), RARB (gene 5915) (P10826 whole entry, looked up): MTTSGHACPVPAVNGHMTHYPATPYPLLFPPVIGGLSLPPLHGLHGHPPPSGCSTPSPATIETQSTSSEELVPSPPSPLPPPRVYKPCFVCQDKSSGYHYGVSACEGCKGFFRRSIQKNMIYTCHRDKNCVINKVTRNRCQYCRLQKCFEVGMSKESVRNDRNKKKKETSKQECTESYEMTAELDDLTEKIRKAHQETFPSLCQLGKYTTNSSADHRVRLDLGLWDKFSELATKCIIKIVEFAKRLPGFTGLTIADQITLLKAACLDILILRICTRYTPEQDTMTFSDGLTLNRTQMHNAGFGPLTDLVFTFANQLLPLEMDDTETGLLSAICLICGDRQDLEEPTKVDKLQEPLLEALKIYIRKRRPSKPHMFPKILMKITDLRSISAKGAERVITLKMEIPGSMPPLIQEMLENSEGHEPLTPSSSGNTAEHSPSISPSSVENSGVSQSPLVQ
Chain of human Peroxisome Proliferator-activated Receptor delta (PPARd), PPARD (gene 5467) (Q03181 whole entry, looked up): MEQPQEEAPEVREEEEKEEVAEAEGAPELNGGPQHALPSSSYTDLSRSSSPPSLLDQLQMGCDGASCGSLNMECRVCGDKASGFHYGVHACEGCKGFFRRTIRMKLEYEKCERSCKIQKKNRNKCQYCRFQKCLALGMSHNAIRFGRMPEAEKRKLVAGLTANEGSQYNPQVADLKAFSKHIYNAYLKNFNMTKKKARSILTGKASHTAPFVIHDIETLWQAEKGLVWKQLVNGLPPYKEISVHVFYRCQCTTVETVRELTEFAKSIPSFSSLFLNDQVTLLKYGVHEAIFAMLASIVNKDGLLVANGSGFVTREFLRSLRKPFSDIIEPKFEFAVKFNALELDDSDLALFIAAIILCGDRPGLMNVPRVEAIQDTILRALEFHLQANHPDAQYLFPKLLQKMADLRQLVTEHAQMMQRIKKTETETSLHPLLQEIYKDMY
Chain of human RAR-related Orphan Receptor gamma (RORg), RORC (gene 6097) (P51449 whole entry, looked up, the tested form may be a part): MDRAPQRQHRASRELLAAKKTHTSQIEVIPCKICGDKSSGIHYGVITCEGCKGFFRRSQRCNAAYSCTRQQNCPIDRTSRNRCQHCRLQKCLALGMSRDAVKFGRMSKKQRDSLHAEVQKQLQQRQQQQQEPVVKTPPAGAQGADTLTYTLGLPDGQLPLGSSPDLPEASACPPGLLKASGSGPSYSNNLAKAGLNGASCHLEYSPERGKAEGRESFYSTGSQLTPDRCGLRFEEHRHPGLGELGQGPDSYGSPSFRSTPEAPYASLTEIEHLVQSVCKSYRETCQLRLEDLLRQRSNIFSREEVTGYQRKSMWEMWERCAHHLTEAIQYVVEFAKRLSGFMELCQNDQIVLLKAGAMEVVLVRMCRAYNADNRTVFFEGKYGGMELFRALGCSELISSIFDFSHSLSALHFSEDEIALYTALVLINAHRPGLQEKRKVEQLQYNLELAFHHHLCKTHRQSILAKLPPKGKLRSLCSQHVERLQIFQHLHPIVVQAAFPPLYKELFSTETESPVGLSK

Take `Cc1ccc(C)c(O)c1`: the compound was called inactive in assay [1], in assay [2], in [3], in [4], in assay [5] and in [6]. Also, the outcome in assay [7], in assay [8], in assay [9], in [10], in assay [11] and in [12] was inactive. Also, the outcome in [13] and in assay [14] was inactive.

As for `O=C(CCCCCCCCc1cccnc1)N1CCC(C=C(c2ccccc2)c2ccccc2)CC1`, the AC50 in [1] was 4.68 µM (active); in [2], 8.91 µM (active); in assay [3], 19.3 µM (active); in assay [4] it was 8.68 µM (active); in [5], 7.01 µM (active); in assay [6] it was 14.3 µM (active). Also, the AC50 in [7] is 9.64 µM (active); in assay [8], 15.4 µM (active); in assay [15], 5.66 µM (active); in [11], 1.41 µM (active); in assay [12], 1.08 µM (active). Further, the compound was called inactive in [16].

Take `Cc1ccc(O)cc1`: the call in assay [1], in assay [2], in [3], in [4], in assay [5] and in assay [6] was inactive. Besides, the result in assay [7], in assay [8] and in assay [15] was inactive.

Consider `CC(C)c1cccc(C(C)C)c1N1C(=O)c2ccc(O)cc2C1=O`, for which the AC50 is 25.2 µM (active) in assay [1]; 76.2 µM (active) in assay [2]; 166 µM (active) in assay [3]; 19 µM (active) in assay [5]; 16.7 µM (active) in assay [6]; 30.8 µM (active) in assay [7]. The AC50 in assay [15] was 3.32 µM (active). Also, the result in assay [4], in [17], in assay [8], in [10], in assay [11] and in assay [13] was inactive. For the same compound, the outcome in assay [16] was inactive.

Turning to `Cn1c(=O)c2c(ncn2C)n(C)c1=O`, the result in [1], in [2], in assay [3], in assay [4], in [5] and in [6] was inactive. In addition, the result in assay [7], in [8], in assay [15], in assay [12], in [14] and in [16] was inactive.

Take `COC(=O)CC(=O)OC`: the result in [1], in assay [2], in assay [3], in [4], in assay [5] and in assay [6] was inactive. The outcome in assay [7], in assay [8] and in [16] was inactive.

Turning to `O=C(O)c1cc(N=Nc2ccc(S(=O)(=O)Nc3ccccn3)cc2)ccc1O`, the call in [1], in [2], in assay [3], in assay [4], in [5] and in [6] was inactive. The result in [7], in [8], in assay [14] and in assay [16] was inactive. Moreover, in assay [11], the AC50 is 57.4 µM (active).

As for `NC(=O)NO`, the compound was classed as inactive in assay [1], in [2], in [3], in [4], in assay [5] and in [6]. For the same compound, the outcome in assay [7], in assay [8], in assay [10], in assay [12], in [14] and in [18] was inactive.

As to `CCN(C(=O)c1cc(C)cc(OC[C@H](C)Nc2ccncc2)c1)C(C)C`, the AC50 is 8.92 µM (active) in [1] and 7.38 µM (active) in assay [12]. For the same compound, the call in assay [2], in [3], in [4], in assay [5], in [6] and in [7] was inactive. Further, the outcome in assay [8], in [9], in [10], in assay [11], in [13] and in [14] was inactive. The outcome in assay [16] was inactive.

In the case of `CCCC(=O)OCC`, the outcome in assay [1], in assay [2], in assay [3], in [4], in assay [5] and in [6] was inactive. In addition, the outcome in assay [7], in assay [8] and in [11] was inactive.

On to `CNCc1ccc(NC(=O)c2c[nH]c3c2C(=O)CCC3)cc1`, for which the AC50 in assay [1] is 56.6 µM (active). Moreover, the call in [2], in assay [3], in assay [4], in assay [5], in assay [6] and in [7] was inactive. Moreover, the result in assay [8], in [10], in assay [15], in [11], in assay [13] and in assay [16] was inactive.
